PubChem BioAssay AID1159580 (chemical genetic matrix, 2015)
Where “and” joins values, the source holds several entries; their conditions need not be identical. Equal values may be shown once. The campaign covered roughly 5,500 compounds. About 2,000 (36%) were called active. Another 18% or so got no clear call; they are omitted. Rule as the data show it: active = normalized growth mostly below about 0.91 (no sharp cut-off); inconclusive = no clear call, values can overlap the other calls; inactive = mostly above about 0.92. Some of the results follow.

Assay: chemical genetic growth profiling, strain panel (AID 1159580);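 also: tested at 20 µM; growth read once vehicle control cultures reached saturation at 30 °C; 1 = growth at the plate median or of vehicle wells; lower values mean less growth of the strain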
Conditions: S. cerevisiae deletion strains, growth OD

Measured: normalized growth

COc1cc(-c2coc3cc(O[C@@H]4O[C@H](CO)[C@@H](O)[C@H](O)[C@H]4O)c(OC)c(O)c3c2=O)cc(O)c1OC
inactive: locus YAL021C, strain ccr4, stronger effect = lower value 1.01 | locus YAL026C, strain drs2, stronger effect = lower value 1.01 | locus YAL030W, strain snc1, stronger effect = lower value 0.988 | locus YBL061C, strain skt5, stronger effect = lower value 0.997 | locus YBR009C, strain hhf1, stronger effect = lower value 0.986 | locus YBR021W, strain FUR4, stronger effect = lower value 1.02 | locus YBR023C, strain chs3, stronger effect = lower value 0.989 | locus YBR171W, strain sec66, stronger effect = lower value 0.99 | locus YBR229C, strain ROT2, stronger effect = lower value 0.994 | locus YBR231C, strain swc5, stronger effect = lower value 0.983 | locus YBR279W, strain paf1, stronger effect = lower value 1 | locus YCL011C, strain gbp2, stronger effect = lower value 0.999 | locus YCL016C, strain dcc1, stronger effect = lower value 0.996 | locus YCL029C, strain bik1, stronger effect = lower value 1.01 | locus YCL061C, strain MRC1, stronger effect = lower value 0.994 | locus YCL069W, strain vba3, stronger effect = lower value 1.01 | locus YCR088W, strain abp1, stronger effect = lower value 0.997 | locus YDL005C, strain med2, stronger effect = lower value 0.98 | locus YDL035C, strain GPR1, stronger effect = lower value 1.04 | locus YDL040C, strain nat1, stronger effect = lower value 0.994 | locus YDL074C, strain BRE1, stronger effect = lower value 1.08 | locus YDL101C, strain DUN1, stronger effect = lower value 0.987 | locus YDL185W, strain tfp1, stronger effect = lower value 0.997 | locus YDL192W, strain arf1, stronger effect = lower value 1.02 | locus YDR001C, strain nth1, stronger effect = lower value 1.01 | locus YDR069C, strain doa4, stronger effect = lower value 0.986 | locus YDR101C, strain arx1, stronger effect = lower value 1.03 | locus YDR137W, strain rgp1, stronger effect = lower value 1.02 | locus YDR150W, strain NUM1, stronger effect = lower value 1.02 | locus YDR159W, strain sac3, stronger effect = lower value 0.973 | locus YDR162C, strain NBP2, stronger effect = lower value 1.03 | locus YDR195W, strain ref2 0.939 | locus YDR297W, strain sur2, stronger effect = lower value 1.01 | locus YDR318W, strain mcm21, stronger effect = lower value 1.02 | locus YDR334W, strain swr1, stronger effect = lower value 0.997 | locus YDR335W, strain msn5, stronger effect = lower value 1 | locus YDR388W, stronger effect = lower value 1 | locus YDR392W, strain spt3, stronger effect = lower value 0.874 | locus YDR502C, strain sam2, stronger effect = lower value 1 | locus YEL003W, strain gim4, stronger effect = lower value 0.982 | locus YEL037C, strain rad23, stronger effect = lower value 1.01 | locus YEL061C, strain CIN8 (second series), stronger effect = lower value 1 | locus YEL061C, strain CIN8, stronger effect = lower value 1 | locus YER015W, strain faa2, stronger effect = lower value 1 | locus YER016W, strain bim1, stronger effect = lower value 0.996 | locus YER110C, stronger effect = lower value 0.996 | locus YER111C, strain swi4, stronger effect = lower value 1 | locus YER155C, strain BEM2 (second series), stronger effect = lower value 0.928 | locus YER155C, strain BEM2, stronger effect = lower value 0.991 | locus YER167W, strain BCK2, stronger effect = lower value 0.993 | locus YFR010W, strain ubp6, stronger effect = lower value 0.999 | locus YGL078C, strain dbp3, stronger effect = lower value 0.988 | locus YGL086W, strain mad1, stronger effect = lower value 1 | locus YGL167C, strain pmr1, stronger effect = lower value 0.996 | locus YGL173C, strain kem1, stronger effect = lower value 1 | locus YGL227W, strain vid30, stronger effect = lower value 0.995 | locus YGL240W, strain doc1, stronger effect = lower value 0.961 | locus YGL248W, strain PDE1, stronger effect = lower value 0.982 | locus YGL253W, strain hxk2, stronger effect = lower value 1.02 | locus YGR135W, strain pre9, stronger effect = lower value 0.97 | locus YGR252W, strain gcn5, stronger effect = lower value 0.997 | locus YHR013C, strain ard1, stronger effect = lower value 0.979 | locus YHR027C, strain rpn1, stronger effect = lower value 0.995 | locus YHR030C, strain SLT2, stronger effect = lower value 1.01 | locus YHR079C, strain IRE1 (second series), stronger effect = lower value 1 | locus YHR079C, strain IRE1, stronger effect = lower value 1.01 | locus YHR094C, strain hxt1, stronger effect = lower value 0.993 | locus YHR129C, strain ARP1, stronger effect = lower value 0.999 | locus YHR142W, strain chs7, stronger effect = lower value 1.02 | locus YHR200W, strain rpn10, stronger effect = lower value 1 | locus YIL066C, strain RNR3, stronger effect = lower value 1 | locus YIL073C, strain SPO22, stronger effect = lower value 1.05 | locus YIL125W, strain kgd1, stronger effect = lower value 0.997 | locus YIR030C, strain dcg1, stronger effect = lower value 0.994 | locus YJL092W, strain hpr5, stronger effect = lower value 1 | locus YJL095W, strain BCK1 (second series), stronger effect = lower value 1 | locus YJL095W, strain BCK1, stronger effect = lower value 1.02 and 1.01 | locus YJL115W, strain asf1, stronger effect = lower value 0.993 | locus YJL129C, strain trk1, stronger effect = lower value 1 | locus YJL134W, strain LCB3, stronger effect = lower value 0.992 | locus YJL154C, strain vps35, stronger effect = lower value 0.997 | locus YJL164C, strain tpk1, stronger effect = lower value 1 | locus YJL166W, strain qcr8, stronger effect = lower value 0.991 | locus YJL168C, strain set2, stronger effect = lower value 0.995 | locus YJL187C, strain SWE1 (second series), stronger effect = lower value 0.991 | locus YJR043C, strain POL32, stronger effect = lower value 1.05
